In PubChem BioAssay AID624040 (The Scripps Research Institute Molecular Screening Center, 2012):
The campaign covered roughly 360,000 compounds. About 2,100 (0.58%) were called active. What follows is part of a selection rich in actives, with near analogues and random picks from the rest. A number with no mark means an inactive call.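 The calls were made as follows: active = inhibition above a per-plate cutoff, the mean of that plate's test compounds plus 3 SD (cut at about 27% in these data); inactive = the rest.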

What follows are compounds tested against Muscarinic acetylcholine receptor M5 (Homo sapiens) (UniProt P08912) (assay: CHRM5 blockers of acetylcholine calcium response – CHO cells, Fluo-8 calcium fluorescence, primary screen (AID 624040;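 also: 0% = acetylcholine EC80 with DMSO and 100% = DMSO without agonist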)). Conditions: CHO-hM5 cells, ACh EC80, at 3 µM, stronger effect = higher value.
Muscarinic acetylcholine receptor M5 (Homo sapiens), sequence (P08912 whole entry, looked up): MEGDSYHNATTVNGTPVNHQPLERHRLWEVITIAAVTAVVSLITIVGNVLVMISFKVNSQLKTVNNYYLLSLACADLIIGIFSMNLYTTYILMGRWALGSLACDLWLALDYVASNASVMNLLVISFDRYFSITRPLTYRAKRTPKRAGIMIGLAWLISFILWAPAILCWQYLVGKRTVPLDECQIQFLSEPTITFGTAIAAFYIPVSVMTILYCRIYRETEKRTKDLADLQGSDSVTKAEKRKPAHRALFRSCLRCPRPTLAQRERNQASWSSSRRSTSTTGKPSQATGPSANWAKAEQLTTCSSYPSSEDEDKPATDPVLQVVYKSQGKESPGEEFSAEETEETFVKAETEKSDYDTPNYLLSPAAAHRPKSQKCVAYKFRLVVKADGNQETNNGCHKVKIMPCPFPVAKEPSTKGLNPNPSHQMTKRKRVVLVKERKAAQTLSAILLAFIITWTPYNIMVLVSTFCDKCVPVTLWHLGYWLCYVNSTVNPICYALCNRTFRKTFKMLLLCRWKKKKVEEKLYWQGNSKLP
`Cc1ccc(-c2cnc(C(O)c3cccc(C)c3C)[nH]2)cc1` (stereo not given) gave an inhibition of -3.72%. For `COCCn1c(C)cc(C(=O)CSc2nc3ccccc3c(=O)n2C(C)COC)c1C` (stereo not given), the inhibition was 9.46%. For `CCCn1nc(NC(=O)C(C)C)c2cc3cc(OC)ccc3nc21`, the inhibition was 14.6%. `O=C1CS(=O)CN1c1ccc(Oc2ccccc2)cc1` (stereo not given) showed an inhibition of -0.11%. `CC(C)(C)c1cc2cccnc2n1Cc1cccc(F)c1` showed an inhibition of -7.37%. Compound `CCOc1ccc(CN2CCNC(=O)C2CC(=O)NCCCC2CCCC2)cc1` (stereo not given) has an inhibition of 9.04%. For `O=C(CCc1ccc(S(=O)(=O)N2CCOCC2)cc1)NN=C1CCCCCCC1`, the inhibition was -2.08%. Compound `COc1cccc(OCC(=O)NCCS(=O)(=O)N2CCN(c3ccccc3)CC2)c1` has an inhibition of -6.65%. `CC(C)N(Cc1nc(-c2ccc3c(c2)OCO3)no1)CC1CCC(=O)N1` (stereo not given) showed an inhibition of 16%. Compound `OC[C@@H]1CN(Cc2ccc(F)cc2)C[C@H](n2cnc3c(NC4CCCC4)ncnc32)O1` has an inhibition of 4.45%. In the case of `OC[C@@H]1CN(Cc2ccc(-c3ccccc3)cc2)C[C@H](n2cnc3c(NC4CCCC4)ncnc32)O1`, the inhibition was 31.4% (active). For `OC[C@@H]1CN(C2CCCC2)C[C@H](n2cnc3c(NC4CCC4)ncnc32)O1`, the inhibition was 9.41%. `O=C(NNC(=S)Nc1ccccc1)c1cccc(S(=O)(=O)N2CCOCC2)c1` showed an inhibition of -3.26%. In the case of `Cc1ccc(C(=O)NCC(=O)OCC(=O)NC2CCCCCCC2)cc1`, the inhibition was 7.24%. In the case of `Cc1cccc(CSc2nc3c(c(=O)n2C)SCC3)c1`, the inhibition was 36.1% (active). For `COCCn1c(SCC(=O)Nc2ccc(F)cc2F)nc2c(c1=O)SCC2`, the inhibition was -2.37%. For `COCCn1c(SCC(=O)Nc2ccccc2F)nc2c(c1=O)SCC2`, the inhibition was -1.26%. For `CN(CCCNC(=O)CN1C(=O)CC(C)(C)S(=O)(=O)c2ccccc21)C1CCCCC1`, the inhibition was 3.09%. `CC1(C)C2CC=C(/C=N/NC(=O)C3CC3)C1C2` (stereo not given) gave an inhibition of -4.33%. With `COc1cc(C(=O)N2CCN(S(=O)(=O)c3ccc(C(C)C)cc3)CC2)ccc1OCC(=O)N1CCOCC1` the inhibition was -6.27%. For `C=C(C)c1cccc(C(C)(C)NC(=O)NCCN(CC)CC)c1`, the inhibition was 52.3% (active). Work on `C=C(C)c1cccc(C(C)(C)NC(=O)N2CCN(c3ncccn3)CC2)c1` yielded an inhibition of 4.22%. `C=C(C)c1cccc(C(C)(C)NC(=O)NC2CCCC2)c1` was tested, and the inhibition was -4.91%. Compound `CC(=O)N1CC(=O)N(CC(=O)Nc2ccc(Br)cc2)C1=S` has an inhibition of 15.7%. In the case of `Cc1ccc(S(=O)(=O)N(C)CC(=O)NCC(c2ccc(F)cc2)N2CCOCC2)cc1` (stereo not given), the inhibition was 4.43%. With `Cc1ccc(NC(=S)N2CCN(c3ncccn3)CC2)cc1C` the inhibition was 0.78%. With `O=C(c1c(F)cccc1F)N1CCN(S(=O)(=O)c2ccc3c(c2)OCCO3)CC1` the inhibition was 15.2%. `O=C(c1ccc(Cl)nc1)N1CCN(S(=O)(=O)c2ccc3c(c2)OCCO3)CC1` showed an inhibition of 8.5%. `O=C(c1c(F)cccc1Cl)N1CCN(S(=O)(=O)c2ccc3c(c2)OCCCO3)CC1` was tested, and the inhibition was 32.7% (active). `Nc1nonc1-n1nnc(C(=O)N/N=C/c2ccc(Cl)cc2)c1-c1ccc2c(c1)OCO2` showed an inhibition of 4.23%. Work on `CN(C)CCOC1c2ccccc2-c2ccccc21` yielded an inhibition of 9.21%. For `Cc1ccccc1C(OCC(O)CN1CCCCC1CCO)c1ccccc1` (stereo not given), the inhibition was 1.17%. In the case of `Cc1ccccc1C(OCCN(C)C)C1CCCCC1` (stereo not given), the inhibition was 98.7% (active). `Cc1ccc(S(=O)(=O)N2CCN(C(=O)CCC(=O)NC3CCCc4ccccc43)CC2)cc1` (stereo not given) showed an inhibition of 1.42%. `CCOc1ccc(C(=O)N(Cc2ccc(N(C)C)cc2)C2CCS(=O)(=O)C2)cc1` (stereo not given) was tested, and the inhibition was -0.33%. Compound `C=CCNC(=O)c1ccccc1SCc1c(C)noc1C` has an inhibition of -3.18%. With `Cc1noc(C)c1CSc1nnc2ccc3ccccc3n12` the inhibition was 31.2% (active). For `Cc1noc(C)c1CSCC(=O)Nc1nc2ccc(Oc3ccccc3)cc2s1`, the inhibition was -2.14%. `CC(C)(C)c1cnnn1-c1ccc([N+](=O)[O-])cc1` gave an inhibition of -0.77%. Work on `CC1(C)C=C2[C@H]3CC[C@@H]4[C@@]5(C)CCC(=O)C(C)(C)[C@@H]5CC[C@@]4(C)[C@]3(C)CC[C@@]2(C(=O)O)CC1` yielded an inhibition of 0.2%. Compound `COc1cc2c(cc1OC)C(C(=O)Nc1cc(C)c(OC)c(C)c1)CC(=O)N2` (stereo not given) has an inhibition of -6.29%. `CC(=O)Nc1ccc(N2C(=O)CCC2=O)cc1C` showed an inhibition of 0.14%. With `O=C(CN1C(=O)/C(=C\c2ccc(C(F)(F)F)cc2)Sc2ccccc21)NCc1ccco1` the inhibition was 18.4%. With `O=C(CN1CCCCCC1)N1c2ccccc2Sc2ccc(C(F)(F)F)cc21` the inhibition was 98.4% (active). For `O=C(CSc1nc2ccccc2o1)N1c2ccccc2Sc2ccc(Cl)cc21`, the inhibition was -5.39%. `CCC(=O)Nc1cc(C(F)(F)F)ccc1N1CCCC1` was tested, and the inhibition was 4.4%. In the case of `O=C(CN1CCCCC1)N1c2ccccc2Sc2ccc(C(F)(F)F)cc21`, the inhibition was 98.8% (active). Compound `O=C(CN1CCCCCC1)Nc1ccc(Cl)cc1F` has an inhibition of 7.56%. With `COc1ccc(C(c2nnnn2C2CCCCC2)N2CCN(c3ccccc3F)CC2)cc1` (stereo not given) the inhibition was -15.7%. Work on `CCCNC(=O)N1CCN(C(=O)NCCC)CC1` yielded an inhibition of 8.13%. With `COc1cccc(CNC(=O)CCC2CCCN(C(=O)c3cc(C)[nH]n3)C2)c1` (stereo not given) the inhibition was 32.7% (active). In the case of `O=C(Nc1cccc(Cl)c1)Nc1ccccc1NS(=O)(=O)c1cccs1`, the inhibition was 30.1% (active). In the case of `CCc1nc2nc(C)c(NS(=O)(=O)c3ccc4c(c3)CCCC4)c(=O)n2[nH]1`, the inhibition was 17.6%. `CC(C)OCCCNc1ncnc2c1[nH]c1ccc(F)cc12` was tested, and the inhibition was 36.1% (active). `Cc1cc2oc(=O)cc(CN3CCN(S(=O)(=O)c4cccs4)CC3)c2cc1C(C)C` showed an inhibition of 6.3%. With `CC1=C(C(N)=O)C(c2sccc2C)n2nnnc2N1` (stereo not given) the inhibition was -6.06%. In the case of `c1ccc2c(c1)CSc1sccc1C2=C1CCNCC1`, the inhibition was 99% (active). For `Fc1ccc(COc2cccc(-c3n[nH]c(=S)o3)c2)cc1`, the inhibition was 8.85%. With `CN1CCN(C(=O)C2=C[C@H](c3ccc4c(c3)OCO4)C[C@H](OCc3ccc(CO)cc3)O2)CC1` the inhibition was 3.48%. `O=C(Nc1ccc(Cl)cn1)c1ccccc1-c1ccccc1` was tested, and the inhibition was 10.9%. Compound `COc1ccc(NC(=O)c2sccc2SCC#N)cc1` has an inhibition of 2.72%. Work on `O=C(NCc1ccccc1)C1=C[C@H](C2CC2)C[C@H](OCc2ccc(CO)cc2)O1` yielded an inhibition of 8.59%. In the case of `FC(F)Oc1ccccc1NC(=S)Nc1cccc(Cl)c1Cl`, the inhibition was -7.36%. With `COc1ccc(C(C(=O)NCC2CCCO2)N(C(=O)Cn2nnc3ccccc32)c2ccc(NC(C)=O)cc2)cc1OC` (stereo not given) the inhibition was -5.21%. With `COc1ccc(C(=O)NC2CC2)cc1OC1CCN(C/C=C/c2ccccc2)CC1` the inhibition was 3.15%. Work on `CCCn1nc(C(=O)N2CCCc3ccccc32)c2ccccc2c1=O` yielded an inhibition of 12.6%. In the case of `Cc1ccc(NC(=O)CN(C)CC(=O)Nc2cccc(F)c2)cc1[N+](=O)[O-]`, the inhibition was 35.5% (active). Work on `COC(=O)C1=C(C)N(c2ccc(C)cc2)/C(=C/c2ccc(O)cc2)C1=O` yielded an inhibition of 3.87%. Compound `CCOc1ccc(-n2c(N)c(C(=O)NCC3CCCO3)sc2=S)cc1` (stereo not given) has an inhibition of 3.05%. With `CC(CN1CCCCC1)c1ccccc1` (stereo not given) the inhibition was 2.28%. `Cc1nc(C)c(C(=O)N(c2ccc(C)c(C)c2)C(C(=O)NCc2ccco2)c2ccccc2)s1` (stereo not given) showed an inhibition of 2.62%. For `Cn1cccc1C(=O)N1CCc2ccccc2C1`, the inhibition was -2.44%. With `O=C(CSc1nnc(-c2c[nH]c3ccccc23)n1-c1ccc(F)cc1)NCc1ccco1` the inhibition was -3.75%. `N#CC1(Nc2ccc(-c3ccc(Cl)cc3)cc2)CCCC1` gave an inhibition of 16.1%. In the case of `COc1ccc(NC(=O)/C(Cl)=C(/Cl)S(=O)Cc2ccc(C)cc2)cn1` (stereo not given), the inhibition was 34.9% (active). In the case of `Cc1cc(-c2ccc(S(=O)(=O)N3CCN(c4cccc(C(F)(F)F)c4)CC3)s2)on1`, the inhibition was 53.9% (active). Work on `COc1ccc(CN(C)C(=O)Cc2ccsc2)c(OC)c1OC` yielded an inhibition of 6.37%. With `O=C(NCCN1CCN(C(=O)c2cccc([N+](=O)[O-])c2)CC1)C(=O)NCc1ccc(Cl)cc1` the inhibition was 10.1%. `Cc1ccc(C)c2[nH]c(=O)c(CCNC(=O)c3cccs3)cc12` showed an inhibition of 2.31%. In the case of `O=C(NCc1ccco1)C(c1ccncc1)N(C(=O)Cn1nnc2ccccc21)c1ccccc1` (stereo not given), the inhibition was 9.94%. With `COc1ccc(NC(=O)CC(NC(C)c2ccccc2)C(=O)O)cc1` (stereo not given) the inhibition was 4.75%. `Cc1ccc(C(=O)NCC(c2cccs2)N(C)C)cc1S(=O)(=O)N1CCOCC1` (stereo not given) showed an inhibition of 4.49%. `OC(C#CCN1CCOCC1)(c1ccccc1)C1CCCCC1` (stereo not given) was tested, and the inhibition was 7.29%. Work on `COc1cccc(-n2c(N)cc(=O)nc2SCC(=O)Nc2cc(C)on2)c1` yielded an inhibition of -11.3%. With `COc1ccc(CCNC(=O)CCc2ccccc2O)cc1OC` the inhibition was -1.37%. For `CCOc1ncccc1C(=O)OCC(=O)NC1CC1`, the inhibition was 10.6%. Work on `O=C(COC(=O)c1cc(-c2cccs2)nn1-c1ccccc1)Nc1cc([N+](=O)[O-])ccc1Cl` yielded an inhibition of 1.74%. With `CC(NC(=O)c1ccc(Cl)cc1)C(=O)N1CCCCC1` (stereo not given) the inhibition was -2.56%. With `CC(C)c1ccc(C=NNc2ccc([N+](=O)[O-])cn2)cc1` the inhibition was 27.5% (active). For `CCOc1ccccc1NC(=S)N1CCN(c2cccc(C)c2C)CC1`, the inhibition was -0.84%.
